# Reference: ChEMBL document CHEMBL3988442, “University of Dundee, Small-Polar-MMV Screening Library” (2021)
# The campaign covered roughly 66,000 compounds. About 960 (1.5%) showed an effect of 50% or more. The list comes from a sample in which strong results are over-represented; it also holds similar structures and randomly drawn compounds.
# System: Trypanosoma brucei
# Test: Trypanosoma brucei 72 hour study
# Format: functional, organism-based
# Design: scale not given: in the data most compounds retested in dose-response had high values
smiles,measurement,setting,value
O=C(O)C(F)(F)F.c1cnc(NCc2nnn3c2CN(Cc2cccs2)CCC3)nc1,Percent Effect,"30 µM, 30.03 µM",-17.42%
Cc1occc1C(=O)N1CCC2(CCN(C(=O)c3cccnc3)C2)CC1.O=C(O)C(F)(F)F,Percent Effect,"30.3 µM, […]",-37.63%
CCOc1ccccc1C(N)CC(C)C (centres undefined),Percent Effect,"30 µM, 30.03 µM",-21.09%
CC(CNS(N)(=O)=O)Oc1cccc(Cl)c1 (centres undefined),Percent Effect,"30 µM, 30.03 µM",-29.05%
CC(C)C[C@H](N)COc1cccc(F)c1Oc1ccc(Cl)cc1,Percent Effect,"30.3 µM, […]",100.5%
NCc1ccc(Oc2cccc(Cl)c2Cl)cc1,Percent Effect,"30 µM, 30.03 µM",-54.14%
COc1ccccc1C(N)CC(C)C (centres undefined),Percent Effect,"30 µM, 30.03 µM",-12.31%
CCCOc1ccccc1C(N)CC(C)C (centres undefined),Percent Effect,"30 µM, 30.03 µM",-40.73%
CC(C)C[C@H](N)COc1cccc(F)c1Oc1ccccc1,Percent Effect,"30.3 µM, […]",100.2%
CC(CNS(C)(=O)=O)Oc1cccc(Cl)c1 (centres undefined),Percent Effect,"30 µM, 30.03 µM",-19.79%
Cc1ccc(Oc2c(F)cccc2OC[C@@H](N)CC(C)C)cc1,Percent Effect,"30.3 µM, […]",99.61%
CC(C)C[C@H](N)COc1cccc(F)c1Oc1cccc(Cl)c1,Percent Effect,"30.3 µM, […]",99.87%
CC(C)COc1ccccc1C(N)CC(C)C (centres undefined),Percent Effect,"30 µM, 30.03 µM",-18.48%
CNCc1cc(F)ccc1Oc1ccc(Cl)cc1,Percent Effect,"30.3 µM, […]",-18.58%
Cc1ccc(NC2CCN(C(=O)CCc3ccncc3)CC2)nn1,Percent Effect,"30.3 µM, […]",5.448%
same,Percent Effect,"10 mM, 10 mM as filed; unlikely as a test dose",-59.85%
CC(CNCc1ccc2c(c1)n(C)c(=O)n2C)Oc1ccccn1.Cl (centres undefined),Percent Effect,"30 µM, 30.03 µM",-26.55%
CCn1nc(C)c2ccn(CC(=O)NC3CC3)c(=O)c21,Percent Effect,"30 µM, 30.03 µM",-19.49%
c1ccc(-c2nc(CNCCn3cccn3)cs2)nc1,Percent Effect,"30.3 µM, […]",-32.04%
CCn1ncc(CN2CCCC(n3c(=O)oc4ccccc43)C2)c1C.Cl (centres undefined),Percent Effect,"30.3 µM, […]",17.06%
CCc1ccc(C(=O)Nc2ccc3c(c2)N(C)CCN(C)C3)o1,Percent Effect,"30 µM, 30.03 µM",-2.445%
CCN1CCOCC2(CCCN(C(=O)c3ccccc3F)C2)C1.O=C(O)C(F)(F)F (centres undefined),Percent Effect,"30.3 µM, […]",-73.72%
CO[C@H]1CC[C@H]2[C@H]1OCCN2Cc1ccc(F)c(F)c1.O=C(O)C(F)(F)F,Percent Effect,"30.3 µM, […]",-36.53%
CCN1CC2(CC1=O)CN(Cc1cnn(C)c1)CCN(C(=O)N(C)C)C2.O=C(O)C(F)(F)F (centres undefined),Percent Effect,"30 µM, 30.03 µM",-27.29%
CC(=O)NCC1CCN(C(=O)c2c(C)[nH]c3ccc(Cl)cc23)CC1,Percent Effect,"30.3 µM, […]",4.898%
C[C@@H](CO)Nc1nccc(-c2cnc3sc(Cl)cn3c2=O)n1,Percent Effect,"30.3 µM, […]",8.201%
CCc1nc(C)c(C(=O)NCC2COc3cc(OC)ccc3C2)o1 (centres undefined),Percent Effect,"30 µM, 30.03 µM",22.43%
O=C1CCCCN1CCc1nc(-c2cccnn2)no1,Percent Effect,"30 µM, 30.03 µM",-7.651%
CC(C)CNC(=O)[C@H]1C[C@@H]2CN(C(=O)NCCc3ccccc3)C[C@H]1O2,Percent Effect,"30 µM, 30.03 µM",5.175%
O=S1(=O)CCC(S(=O)(=O)c2cccc(S(=O)(=O)N3CCOCC3)c2)C1 (centres undefined),Percent Effect,"30 µM, 30.03 µM",-4.748%
Fc1cccc(CN2CCC[C@H](Cn3nnc(-c4ccccn4)n3)C2)c1,Percent Effect,"30.3 µM, […]",-22.29%
Fc1ccccc1CN1CCC[C@@H](Cn2nnc(-c3cccs3)n2)C1,Percent Effect,"30.3 µM, […]",-5.522%
Fc1ccccc1CN1CCC[C@H](Cn2nnc(-c3cccs3)n2)C1,Percent Effect,"30.3 µM, […]",82.08%
COc1cccc(CN2CCCC3(CCN(C(=O)N4CCCC4)C3)C2)c1.O=C(O)C(F)(F)F (centres undefined),Percent Effect,"30.3 µM, […]",-29.29%
COCCC1(C(=O)O)CCCN(C(=O)c2cc(Cl)ccc2F)C1 (centres undefined),Percent Effect,"30.3 µM, […]",-11.98%
CCC(C)Sc1nncn1-c1ccc(OC)nc1 (centres undefined),Percent Effect,"30 µM, 30.03 µM",74.74%
COc1ccc(-n2cnnc2SCC(=O)NC(C)C)cn1,Percent Effect,"30 µM, 30.03 µM",21.81%
COc1ccc(-n2cnnc2SCC(=O)N(C)C(C)C)cn1,Percent Effect,"30 µM, 30.03 µM",19.1%
CCOC(=O)[C@]12CCCN(Cc3cccs3)C[C@H]1CN(C(C)=O)C2.O=C(O)C(F)(F)F,Percent Effect,"30.3 µM, […]",-10.51%
Cn1cc(N2Cc3nc(N4CCOCC4)ncc3C2=O)cn1,Percent Effect,"30.3 µM, […]",-24.66%
COc1ccc(C)cc1CNCc1ccc(-n2nc(C)cc2C)nc1,Percent Effect,"30 µM, 30.03 µM",-31.15%
Cc1ccc(CNCc2ccc(-n3nc(C)cc3C)nc2)cc1,Percent Effect,"30 µM, 30.03 µM",-12.87%
COc1cc(CNCc2ccc(-n3nc(C)cc3C)nc2)cc(OC)c1,Percent Effect,"30.3 µM, […]",5.745%
Cc1cc(C)n(-c2ccc(CNCc3ccc(OC(C)C)cc3)cn2)n1,Percent Effect,"30 µM, 30.03 µM",-15.45%
CNC(=O)COc1ccc(CNCc2ccc(F)cc2F)cc1,Percent Effect,"30 µM, 30.03 µM",4.908%
Cc1cc(C)n(-c2ccc(CNCc3ccc(C)o3)cn2)n1,Percent Effect,"30.3 µM, […]",8.783%
Cc1cc(C)n(-c2ccc(CNCc3ccc(F)c(F)c3)cn2)n1,Percent Effect,"30.3 µM, […]",53.31%
Cc1cc(C)n(-c2ccc(CNCc3ccc(F)cc3F)cn2)n1,Percent Effect,"30.3 µM, […]",61.76%
Cc1cc(C)n(-c2ccc(CNCc3cccc(C#N)c3)cn2)n1,Percent Effect,"30.3 µM, […]",62.16%
